According to PubChem BioAssay (EPA / NIEHS):
Activity calls are given as the source filed them. The calls were made as follows: active = hit-call score of the fitted dose curve at least 0.9, where 1 is the maximum; inactive = score below 0.9.

assay: BSK_3C_TissueFactor: BioMAP Diversity Plus: 3C Assay for Tissue Factor Biomarker Activity (AID 2282997); details: BioMAP 3C HUVEC, tissue factor biomarker readout; actives raise or lower the signal
Outline: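 Cells used were primary human umbilical vein endothelial cells. They were dosed with chemical, and after 24 h Tissue Factor was quantified by ELISA. Curves were fitted bidirectionally with DMSO as baseline.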

| SMILES | outcome | AC50 |
| --- | --- | --- |
| COc1cc(Cl)c(OC)cc1N | inactive |  |
| C=CC(C)(O)CCC=C(C)C (stereo not given) | inactive |  |
| IC(I)I | inactive |  |
| CC1(C)C2=CCCC(C)(C)[C@]23CC[C@H]1C3 | inactive |  |
| CC(C=O)Cc1ccc(C(C)(C)C)cc1 (stereo not given) |  | 31.1 µM (active) |

assay: BSK_3C_uPAR: BioMAP Diversity Plus: 3C Assay for Urokinase-type plasminogen activator receptor (uPAR) Biomarker Activity (AID 2282998); details: BioMAP 3C HUVEC, uPAR biomarker ELISA; actives raise or lower the signal
Outline: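 HUVEC primary cells; 24 h post-dose; uPAR by ELISA; gain or loss of signal fitted bidirectionally vs DMSO baseline.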

| SMILES | outcome | AC50 |
| --- | --- | --- |
| COc1cc(Cl)c(OC)cc1N | inactive |  |
| C=CC(C)(O)CCC=C(C)C (stereo not given) | inactive |  |
| IC(I)I | inactive |  |
| CC1(C)C2=CCCC(C)(C)[C@]23CC[C@H]1C3 |  | 36.4 µM (active) |
| CC(C=O)Cc1ccc(C(C)(C)C)cc1 (stereo not given) |  | 32.9 µM (active) |

assay: BSK_3C_VCAM1: BioMAP Diversity Plus: 3C Assay for Vascular cell adhesion molecule 1 (VCAM1) Biomarker Activity (AID 2282999); details: BioMAP 3C HUVEC, VCAM1 ELISA, cytokine-stimulated; actives raise or lower the signal
Outline: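 Vascular primary endothelium (human umbilical vein) was exposed to chemicals and assayed 24 h later. VCAM-1 levels came from ELISA, with DMSO serving as baseline for bidirectional fitting.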

| SMILES | outcome | AC50 |
| --- | --- | --- |
| COc1cc(Cl)c(OC)cc1N | inactive |  |
| C=CC(C)(O)CCC=C(C)C (stereo not given) | inactive |  |
| IC(I)I | inactive |  |
| CC1(C)C2=CCCC(C)(C)[C@]23CC[C@H]1C3 | inactive |  |
| CC(C=O)Cc1ccc(C(C)(C)C)cc1 (stereo not given) |  | 36.4 µM (active) |
